{
  "source": "PubChem BioAssay AID977610",
  "origin": "cited, not measured here",
  "experiment": "PubChem AID 977610",
  "details": "PDB protein-ligand complexes, literature Ki",
  "note": "Among all 3,600 compounds or so, about 3,600 (100%) were called active. The limit is not given here; nearly all actives have Ki up to about 18000 µM. So high a share suggests a set chosen from earlier hits. This is one part of the list. Numbered stars: 1 amine (or outer) side, 2 acyl side, 3 side chain; on linkers, the order of the positions; unused ones are H or OH. Where a SMILES comes first, the peptide text is derived from it. Square brackets hold non-standard residues; d marks the D form. Residues, ends and D or L forms follow the SMILES beside them. Peptide text beside a SMILES is read from it. [ ]: non-standard residue; d: D form. X2 = O=C([C@H](Cc1ccc(O[P+](O)(O)O)cc1)N[*:1])[*:2]; Orn(CH(NH2)2) = NC(N)NCCC[C@H](N)C(=O)O",
  "data": [
    {"molecule": "C[C@@H]1N[C@@H](c2cn(-c3ccccc3)nn2)[C@H](O)[C@@H]1O", "values": [
      {"measurement": "Ki", "setting": "protein: Alpha-L-fucosidase Fuc2970, PDB entry 4pee", "value": "0.0048 µM (active)"}
    ]},
    {"molecule": "NCCCC[C@H](N[C@@H](CCc1ccccc1)C(=O)O)C(=O)N1CC=C[C@H]1C(=O)O", "values": [
      {"measurement": "Ki", "setting": "protein: human somatic angiontensin-I converting enzyme N domain, PDB entry 2c6n", "value": "0.131 µM (active)"}
    ]},
    {"molecule": "NCc1ccc(C[C@H](C[P+](O)(O)[C@@H](N)CCc2ccccc2)C(=O)O)cc1", "values": [
      {"measurement": "Ki", "setting": "protein: Aminopeptidase N, PDB entry 4qhp", "value": "0.009 µM (active)"}
    ]},
    {"molecule": "NCc1cccc(C[C@H](C[P+](O)(O)[C@@H](N)CCc2ccccc2)C(=O)O)c1", "values": [
      {"measurement": "Ki", "setting": "protein: Aminopeptidase N, PDB entry 4quo", "value": "0.012 µM (active)"}
    ]},
    {"molecule": "N[C@@H](CCc1cccnc1)[P+](O)(O)C[C@@H](Cc1ccccc1)C(=O)O", "values": [
      {"measurement": "Ki", "setting": "protein: Aminopeptidase N, PDB entry 4qir", "value": "0.112 µM (active)"}
    ]},
    {"molecule": "N[C@@H](CCc1ccccc1)[P+](O)(O)C[C@@H](Cc1ccccc1)C(O)O", "values": [
      {"measurement": "Ki", "setting": "protein: Aminopeptidase N, PDB entry 4qme", "value": "0.302 µM (active)"}
    ]},
    {"molecule": "O=C(O)c1cccc(-c2cnc([C@@H](O)CCCCCCc3ccccc3)o2)n1", "values": [
      {"measurement": "Ki", "setting": "protein: Humanized Variant of Fatty Acid Amide Hydrolase (L192F, F194Y, A377T, S435N, I491V, V495M), PDB entry 3k7f", "value": "0.02 µM (active)"}
    ]},
    {"molecule": "O=C(O)c1cccc(-c2cnc([C@@H](O)CCc3ccc(-c4ccccc4)cc3)o2)n1", "values": [
      {"measurement": "Ki", "setting": "protein: Humanized Variant of Fatty Acid Amide Hydrolase (L192F, F194Y, A377T, S435N, I491V, V495M), PDB entry 3k83", "value": "0.022 µM (active)"}
    ]},
    {"molecule": "Cc1ccc(-c2cnc([C@@H](O)CCCCCCc3ccccc3)o2)nc1", "values": [
      {"measurement": "Ki", "setting": "protein: Fatty-acid amide hydrolase 1 (L192F, F194Y, A377T, S435N, I491V, V495M mutation), PDB entry 4j5p", "value": "0.012 µM (active)"}
    ]},
    {"molecule": "O=C1CC(NC(=O)c2c(Cl)cccc2Cl)=CC=N1", "values": [
      {"measurement": "Ki", "setting": "protein: Non-receptor tyrosine-protein kinase TYK2 (D1023N mutation), PDB entry 4gfo", "value": "0.24 µM (active)"},
      {"measurement": "Ki", "setting": "protein: Tyrosine-protein kinase JAK2, PDB entry 4gfm", "value": "0.06 µM (active)"}
    ]},
    {"molecule": "CC(=O)N[C@@H](CCCNC(N)N)C(=O)N[C@@H](Cc1c[nH]c2ccccc12)C(=O)N[C@H]1CCCCCCCNC(=O)[C@@H]2CCCN2C(=O)[C@H](CCCNC(N)N)NC(=O)[C@H](C)NC(=O)[C@@H]2CCCN2C(=O)[C@H](Cc2ccccc2)NC1=O", "values": [
      {"measurement": "Ki", "setting": "protein: Menin, PDB entry 4i80", "value": "0.0238 µM (active)"}
    ]},
    {"molecule": "Oc1ccc(Br)cc1/C=C/S(O)(O)O", "values": [
      {"measurement": "Ki", "setting": "protein: CARBONIC ANHYDRASE 2, PDB entry 4bcw", "value": "100 µM (active)"}
    ]},
    {"molecule": "CC(C)C[C@@H](N)[C@H](O)C(=O)N[C@H](C(=O)N[C@H](C(=O)N[C@@H](CC(=O)O)C(=O)O)C(C)C)C(C)C", "values": [
      {"measurement": "Ki", "setting": "protein: Glutamyl aminopeptidase, PDB entry 4kx8", "value": "0.074 µM (active)"}
    ]},
    {"molecule": "O=[N+]([O-])c1ccc2n[nH]nc2c1", "values": [
      {"measurement": "Ki", "setting": "protein: KEMP ELIMINASE HG3.17 (V6I, Q37K, K50Q, G82A, M84C, S89N, Q90F, T105I, A125T, T142N, T208M, S265T, F267M, W275A, R276F,, PDB entry 4bs0", "value": "2 µM (active)"}
    ]},
    {"molecule": "H-SRWQTSII-OH", "values": [
      {"measurement": "Ki", "setting": "protein: CFTR Associated Ligand (CAL) PDZ domain, PDB entry 4k6y", "value": "14.8 µM (active)"}
    ]},
    {"molecule": "CSCC[C@H](NC(=O)[C@H](CO)NC(=O)[C@H](CCC(N)=O)NC(=O)[C@H](CCCN=C(N)N)NC(=O)[C@H](CS)NC(=O)[C@@H](N)[C@@H](C)O)C(=O)N[C@@H](CS)C(=O)N[C@H](C(=O)N[C@@H](C)C(=O)N[C@@H](CCCN=C(N)N)C(=O)O)[C@@H](C)O", "note": "(tested in a mixture with another compound) (H-TCRQSMCTAR-OH)", "values": [
      {"measurement": "Ki", "setting": "protein: urokinase-type plasminogen activator (uPA), PDB entry 4mnv", "value": "11.6 µM (active)"}
    ]},
    {"molecule": "H-RWQDTRL-OH", "values": [
      {"measurement": "Ki", "setting": "protein: CFTR Associated Ligand (CAL) PDZ domain, PDB entry 4k75", "value": "56.2 µM (active)"}
    ]},
    {"molecule": "CNc1nc2c(CC[C@H]3O[C@@H](OC)[C@H](O)[C@@H]3OC)c3nc(N)[nH]c(=O)c3cc2[nH]1", "values": [
      {"measurement": "Ki", "setting": "protein: tRNA guanine transglycosylase (TGT), PDB entry 4kwo", "value": "0.353 µM (active)"}
    ]},
    {"molecule": "Cc1nnc(CNCCN2C(O)c3cccc4cccc(c34)C2O)s1", "note": "(stereo not drawn)", "values": [
      {"measurement": "Ki", "setting": "protein: insect beta-N-acetyl-D-hexosaminidase OfHex1, PDB entry 3wmb", "value": "4.28 µM (active)"}
    ]},
    {"molecule": "Cc1nnc(CNCCN2C(O)c3cccc4c(N(C)C)ccc(c34)C2O)s1", "note": "(stereo not drawn)", "values": [
      {"measurement": "Ki", "setting": "protein: insect beta-N-acetyl-D-hexosaminidase OfHex1, PDB entry 3wmc", "value": "0.31 µM (active)"}
    ]},
    {"molecule": "CC(=O)N[C@@H](Cc1ccc(O[P+](O)(O)O)cc1)C(=O)N[C@H](C(=O)N1CCC[C@H]1C(=O)N[C@@H](CCC(=O)O)C(=O)N1CCC[C@H]1C(N)=O)[C@@H](C)O", "note": "(Ac-[X2]TPEP-NH2)", "values": [
      {"measurement": "Ki", "setting": "protein: E3 ubiquitin-protein ligase CBL, PDB entry 4gpl", "value": "1.3 µM (active)"}
    ]},
    {"molecule": "N[C@H](C(=O)O)[C@@H]1N=C(C(=O)O)CCS1", "values": [
      {"measurement": "Ki", "setting": "protein: AmpC Beta-Lactamase, PDB entry 4old", "value": "2000 µM (active)"}
    ]},
    {"molecule": "C=C1CS[C@H]([C@H](N)C(=O)O)N=C1C(=O)O", "values": [
      {"measurement": "Ki", "setting": "protein: AmpC Beta-Lactamase, PDB entry 4okp", "value": "2000 µM (active)"}
    ]},
    {"molecule": "Cc1ccc(NC(=O)c2cccc(C(F)(F)F)c2)cc1-c1ccc2nc(NC3CC3)ncc2c1", "values": [
      {"measurement": "Ki", "setting": "protein: Mitogen-activated protein kinase 1 (Q103A, C164L mutation), PDB entry 4i5h", "value": "0.002 µM (active)"}
    ]},
    {"molecule": "Cc1cccc(Nc2cc(S(O)(O)O)c(N)c3c2C(=O)c2ccccc2C3=O)c1", "values": [
      {"measurement": "Ki", "setting": "protein: ecto-nucleoside triphosphate diphosphohydrolase 2, RnNTPDase2, PDB entry 4cd1", "value": "12.8 µM (active)"}
    ]},
    {"molecule": "CCCCCC(=O)O[C@@H](CO)CO[P+](O)(O)OCC[N+](C)(C)C", "values": [
      {"measurement": "Ki", "setting": "protein: Avermectin-sensitive glutamate-gated chloride channel GluCl alpha, PDB entry 4tnw", "value": "167 µM (active)"}
    ]},
    {"molecule": "Nc1ncnc2c(CN3C[C@H](CSCC[C@H](N)C(=O)O)[C@@H](O)C3)c[nH]c12", "values": [
      {"measurement": "Ki", "setting": "protein: 5'-methylthioadenosine/S-adenosylhomocysteine nucleosidase, PDB entry 4f3k", "value": "6.9e-05 µM (active)"}
    ]},
    {"molecule": "O=c1[nH]cnc2c(CN3C[C@H](O)[C@H](O)[C@H]3CO)csc12", "values": [
      {"measurement": "Ki", "setting": "protein: Inosine-adenosine-guanosine-nucleoside hydrolase, PDB entry 4i73", "value": "0.19 µM (active)"},
      {"measurement": "Ki", "setting": "protein: Inosine-adenosine-guanosine-nucleoside hydrolase, PDB entry 4i74", "value": "0.19 µM (active)"}
    ]},
    {"molecule": "Nc1ncnc2c(CN3C[C@H](O)[C@H](O)[C@H]3CO)c[nH]c12", "values": [
      {"measurement": "Ki", "setting": "protein: Inosine-adenosine-guanosine-nucleoside hydrolase, PDB entry 4i71", "value": "0.018 µM (active)"}
    ]},
    {"molecule": "Nc1ncnc2c([C@@H]3N[C@H](CO)[C@@H](O)[C@H]3O)c[nH]c12", "values": [
      {"measurement": "Ki", "setting": "protein: Inosine-adenosine-guanosine-nucleoside hydrolase, PDB entry 4i72", "value": "0.0009 µM (active)"}
    ]},
    {"molecule": "CSCC[C@H](NC(=O)[C@H](C)N)C(=O)N[C@@H](CCCNC(N)N)C(=O)N[C@H](C(=O)O)C(C)C", "note": "(H-AM[Orn(CH(NH2)2)]V-OH)", "values": [
      {"measurement": "Ki", "setting": "protein: E3 ubiquitin-protein ligase XIAP (C202A, C213G mutation), PDB entry 4j48", "value": "2.41 µM (active)"}
    ]}
  ]
}
